An excerpt weighted towards active compounds, which were near 11% of everything screened.
RORgamma inh: blocks mouse ROR gamma transcriptional activity | P51450 | Drosophila S2 Gal4-RORgamma UAS-luciferase reporter, 20 h | Potency, µM (titrated, usually from 53.6 µM), inactives show at the highest dose activity change, negative = inhibition, actives largely listed as inhibitors | 310,000 tested, 5.4% active | AID 2551; further: potency means the concentration at half of the fitted maximal effect; on the % scale 0 is the no-effect control and ±100 the full control effect; nearly all actives have a fitted effect of over 60% in size
Target sequence (P51450 whole entry, looked up, the tested form may be a part): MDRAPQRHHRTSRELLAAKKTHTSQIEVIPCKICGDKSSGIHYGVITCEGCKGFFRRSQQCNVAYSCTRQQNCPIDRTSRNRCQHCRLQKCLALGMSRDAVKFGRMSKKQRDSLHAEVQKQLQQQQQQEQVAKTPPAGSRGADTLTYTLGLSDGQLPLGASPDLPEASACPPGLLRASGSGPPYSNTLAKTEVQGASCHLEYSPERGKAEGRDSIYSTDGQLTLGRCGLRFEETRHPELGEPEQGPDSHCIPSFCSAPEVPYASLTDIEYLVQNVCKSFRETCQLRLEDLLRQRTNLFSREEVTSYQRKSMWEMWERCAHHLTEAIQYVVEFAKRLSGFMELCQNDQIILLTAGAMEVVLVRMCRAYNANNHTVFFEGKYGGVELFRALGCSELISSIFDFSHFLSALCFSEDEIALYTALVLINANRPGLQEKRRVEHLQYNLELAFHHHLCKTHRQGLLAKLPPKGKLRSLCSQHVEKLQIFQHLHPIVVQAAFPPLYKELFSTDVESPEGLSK
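Drosophila S2 cells stably expressing Gal4-DBD/mouse RORγ fusion under metallothionein promoter plus UAS-luciferase; compound 1 h, then 700 uM CuSO4 induction for 20 h at ambient temperature; inhibition read as reduced luminescence.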
SW480 rereplic: DNA re-replication induction in SW480 cells. Potency, µM (series often up to 46.1 µM), for inactives: at the highest dose re-replication activation, most hits filed as activators. SW480 DNA re-replication, Hoechst DNA content imaging, 48 h. AID 624297. 340,000 tested, 1.8% active; further: potency means the concentration at half of the fitted maximal effect; % of control where 0% means no effect; nearly all actives have a fitted effect of over 55% in size
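250 cells/well; 23 nL cpd via pin tool; 48 hr, 37 C, 5% CO2; Hoechst 40 min; imager read of total nuclear intensity, ex 405/em 500-530 nm.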
VP16 counter: counter-screen for ROR gamma inhibitors: Gal4-VP16 reporter. AID 2546. Potency, µM (titrated, usually from 53.6 µM), for inactives: at the top dose activity, negative = inhibition, hits mostly inhibitors. 310,000 tested, 3.5% active. Drosophila S2 Gal4-VP16 UAS-luciferase, luminescence, 20 h;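 further: Gal4-VP16 expression switched on by copper sulfate through the metallothionein promoter; potency means the concentration at half of the fitted maximal effect; on the % scale 0 is the no-effect control and ±100 the full control effect; nearly all actives have a fitted effect of over 50% in size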
MCF10A rereplic: inducers of DNA re-replication in MCF 10A breast cells; 350,000 tested, 2.9% active; Potency, µM (series often up to 46.1 µM), for inactives: top-dose activity, positive = re-replication, hits mostly activators; AID 624296; MCF 10A DNA re-replication, Hoechst nuclear intensity, 48 h; further: potency means the concentration at half of the fitted maximal effect; % of control where 0% means no effect; nearly all actives have a fitted effect of over 50% in size
IL1B secr inh: blocks inflammasome-driven IL-1 beta release | 360,000 tested, 4.7% active | activity change, % at 57.5 µM | THP-1 LPS/ATP IL-1B secretion, AlphaLISA, 16 h; hits give low values; in the data active means activity change below about -50%; inconclusive means mostly about -30% to -49%; further: on the % scale 0 is the no-effect control and ±100 the full control effect
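THP-1 cells pretreated 1 hr with compounds (up to 57.5 uM final), then stimulated with LPS (250 ng/mL final) plus ATP (1.25 mM final); secreted IL-1B measured by AlphaLISA after 16 hr, decreased signal indicating inhibition.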
An asterisk follows results filed as active; ? = inconclusive; . = no result given; [ ] = remark or other dose. Unless noted, the call rests on the fitted dose curve; in most records, active means well fitted curve in the direction sought with a large enough effect; inconclusive means small, poorly fitted or top-dose-only effect, or another doubt; inactive means no such curve, though single readings can be large; an effect the other way counts as inactive or inconclusive.

SMILES	RORgamma inh	SW480 rereplic	VP16 counter	MCF10A rereplic	IL1B secr inh
CCOc1ccccc1N1C(=O)CC(Sc2n[nH]c(-c3ccccc3)n2)C1=O (stereo unspecified)	3.5µM*	?	-71%	15µM*	0
Cc1cc(C=C2C(=O)CCCC2=O)c(C)n1-c1ccccc1	8.9µM*	-3%	-4%	16%	-1
CCCCc1c(-c2ccc(OC)cc2)ncn1CCc1ccccc1OC	.	.	.	.	-114*
CCOC(=O)C(C)/C(C)=N/NC(N)=S (stereo unspecified)	0.71µM*	5%	1.3µM*	11%	-60*
CCOC(=O)C1CCCN(S(=O)(=O)c2ccc(OC)c3ccccc23)C1 (stereo unspecified)	-3%	3%	-16%	5%	50
CCN1CCN(Cc2ccc(NC(=O)c3ccc(C)c(NC(=O)c4cccc5[nH]ccc45)c3)cc2C(F)(F)F)CC1	6.3µM*	3.3µM*	-13%	?	-98*
CC1CN(CCOc2ccc(Cl)cc2Cl)CC(C)O1 (stereo unspecified)	-10%	-1%	2%	5%	0
O=C(OCCO)c1ccccc1O	3%	.	4%	.	.
CCC(=O)Nc1nc2ccccc2n1Cc1ccccc1Cl	0.4µM*	20%	2.8µM*	?	0
COc1ccc(CSC(=S)NNc2ccccc2)cc1	.	.	.	.	41
CC(C)(C)OC(=O)N1CCC(NC(=O)c2[nH]c(C(F)(F)F)nc2-c2ccccc2)CC1	.	.	.	.	61
O=C(O)CSc1ncnc2c1oc1ccccc12	6%	1%	-8%	?	32
Cc1ccc(CSc2nc3c(c(SCC(=O)O)n2)CCCC3)cc1	25%	-4%	-6%	11%	28
O=C1NC2(CCCCCC2)C(=O)N1Cc1ccc(Cl)cc1Cl	27%	1%	2%	10%	-63*
O=C(CSc1nnc(-c2cnccn2)n1Cc1ccco1)c1ccccc1	29%	-13%	6%	0%	-8
Cc1ccccc1Cn1ccc(NC(=O)c2cc3nc(-c4ccco4)cc(C(F)(F)F)n3n2)n1	7%	?	-12%	8.2µM*	38
Cc1cc(C=C2C(=O)c3ccccc3C2=O)c(C)n1-c1ccc(Cl)cc1	-2%	-8%	?	8%	7
COc1ccc(-c2cc(CCC(=O)N3CCN(c4cc(C)ccc4C)CC3)on2)cc1	.	0%	.	?	34
CN(C)C(=O)CCc1ccc2c3c([nH]c2c1)[C@]1(CCC2CCCC2)[C@@H](C(=O)N2CCOCC2)C[C@H](CC(=O)NCCCn2ccnc2)C(=O)N1CC3	.	-1%	.	?	11
COc1cc(C=CC(=O)c2ccccc2)cc(OC)c1OC	.	.	.	.	-115*
CC(C)N(C(=O)[C@H]1C[C@H](CC(=O)NCCCN(C)C)C(=O)N2CCc3c([nH]c4cc(-c5ccco5)ccc34)[C@]12C)C(C)C	.	?	.	?	-18
COc1ccc(NC(=S)N2CCc3ccccc3C2)cc1OC	11µM*	-1%	-6%	7%	-3
O=C(Nc1ccc(CN2CCOCC2)cc1)c1cc2ccccc2o1	11µM*	0%	?	-4%	-11
COc1ccc(-c2cc(=O)c3c(O)c(OC)c(O)cc3o2)cc1	?	?	10µM*	0%	28
COC(=O)CCS(=O)(=O)c1nc(-c2ccccc2)cc(C(F)(F)F)n1	7.1µM*	?	5.6µM*	3.7µM*	-105*
SMILES	RORgamma inh	SW480 rereplic	VP16 counter	MCF10A rereplic	IL1B secr inh
N#Cc1ccc(COc2cccc3cccnc23)cc1	10µM*	-6%	-2%	-7%	-14
CCN(CC)CCCC(C)NC(=O)c1c(NC(=O)c2ccccc2)sc2c1CCCC2 (stereo unspecified)	-29%	?	-11%	4.6µM*	.
COc1cc(/C=C/C(=O)c2cccs2)cc(OC)c1OC	7.9µM*	.	?	.	.
O=[N+]([O-])c1ccc(N2CCN(Cc3ccccc3)CC2)s1	-6%	7%	6%	-3%	27
COc1ccccc1OC(C)C(=O)N1CCC(Cc2ccccc2)CC1 (stereo unspecified)	-1%	-2%	0%	5%	-72*
CC(Nc1cccc([N+](=O)[O-])c1)C(=O)Nc1ccc(S(=O)(=O)N2CCCC2)cc1 (stereo unspecified)	.	0%	.	-1%	?
COc1ccc(-c2nc3ccccc3n2Cc2ccc(C)cc2)cc1	13µM*	-2%	?	?	-26
CC(=O)Nc1ccc(S(=O)(=O)NCCC(=O)Nc2cccc(Cl)c2)cc1	10%	-2%	4%	1%	19
CC[C@H](NC(=O)[C@H](CCCN=C(N)N)NC(=O)[C@H](Cc1c[nH]c2ccccc12)NC(=O)[C@@H](N)CS)C(=O)N[C@@H](CCCN=C(N)N)C(=O)N[C@@H](Cc1ccc(O)cc1)C(N)=O	12%	.	-13%	.	.
O=C(CCl)Nc1cccc(S(=O)(=O)NC2=NCCC2)c1	?	?	?	?	-99*
O=C(N/N=C/c1ccccn1)c1cc(-c2ccccc2Cl)n[nH]1	16µM*	10%	-3%[10 µM]	-3%	-2
Cc1cc(OCC(=O)NC(C)(C)C)ccc1Cl	2%	-3%	7%	-5%	0
CC(C)(C)CN1CCN(Cc2cc3ccccc3[nH]2)CC1CCO (stereo unspecified)	3%	?	-3%	0.65µM*	-13
CC(C)Nc1ncnc2c1ncn2[C@H]1CN(CCN2CCOCC2)C[C@@H](CO)O1	.	.	.	.	5
CCOc1cc(CNCc2ccccc2)ccc1OCc1ccc(Cl)cc1	?	15µM*	-27%	?	-94*
COc1cc([N+](=O)[O-])ccc1NC(=O)Cc1ccccc1	15%	?	-2%	0%	-20
O=C(COc1ccccc1F)N/N=C1\CCCc2ccccc21	4µM*	-14%	?	?	-4
N#Cc1ccsc1NC(=O)c1ccccn1	2.8µM*	-3%	5µM*	0%	-11
CC(=O)c1ccc(NC(=S)N2c3ccccc3CC2C)cc1 (stereo unspecified)	?	-16%	0%	-1%	7
COc1ccc(C2Nc3ccccc3C(=O)N2Cc2ccco2)cc1COc1ccccc1F (stereo unspecified)	-12%	20%	5%	?	-69*
CC1CCN(c2ccc3c(c2)S(=O)(=O)c2cccc(C(=O)NC4CC4)c2C3=O)CC1	.	2%	.	-1%	14
CCOC(=O)CCCCC(=O)c1[nH]c(=O)[nH]c1CN1CCOCC1	0%	-1%	-3%	-6%	-74*
Cc1ccc(S(=O)(=O)N2CCOCC2)cc1C(=O)Nc1ccccc1F	.	-5%	.	-2%	-12
CN1CCN(c2ccc(NC(=O)c3ccc([N+](=O)[O-])o3)cc2Cl)CC1	?	1.5µM*	?	1.5µM*	-96*
S=c1nc(C2CC2)[nH]c2ccccc12	3.5µM*	-2%	5.6µM*	?	24
O=C(CSc1nn(-c2ccccc2)c(=S)s1)Nn1cnnc1	-13%	3%	-11%	-2%	14

High-throughput results as filed in PubChem BioAssay.
